Source: PubChem BioAssay
ERAP1 HTS inh = blocks human ERAP1 aminopeptidase activity | Q9NZ08 | recombinant ERAP1, Leu-AMC fluorescence, 60 min | inhibition, % at 10.7 µM | hit rate 0.15% among 340,000;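 active = mean replicate inhibition of at least 30%, or all replicates individually reaching that 30% level; inactive = mean below 30% and not every replicate reaching it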;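 note: 0% = neutral control wells and 100% = L-leucinethiol positive control wells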
DENV2 CPE rescue = protects cells from dengue virus 2 cytopathic effect; DENV2-infected cells, cytopathic effect rescue, plate reader; CPE inhibition, % at 9.99 µM; hit rate 1.7% among 350,000; AID 651640; in the data active = CPE inhibition above about 20%, passing the limit was not always enough; inconclusive = no clear call, values can overlap the other calls; tested in BHK-21 cells;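 note: 0% = median of neutral control wells and 100% = median of positive control wells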
RAD52 inh = RAD52 (human) annealing inhibition | recombinant RAD52 DNA annealing, FRET fluorescence | P43351 | AID 651710 | inhibition, % at 18.7 µM | hit rate 0.46% among 360,000;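 active = every replicate showing at least 50% inhibition; inconclusive = mean inhibition at least 50% but not in every replicate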
Target sequence (P43351 whole entry, looked up): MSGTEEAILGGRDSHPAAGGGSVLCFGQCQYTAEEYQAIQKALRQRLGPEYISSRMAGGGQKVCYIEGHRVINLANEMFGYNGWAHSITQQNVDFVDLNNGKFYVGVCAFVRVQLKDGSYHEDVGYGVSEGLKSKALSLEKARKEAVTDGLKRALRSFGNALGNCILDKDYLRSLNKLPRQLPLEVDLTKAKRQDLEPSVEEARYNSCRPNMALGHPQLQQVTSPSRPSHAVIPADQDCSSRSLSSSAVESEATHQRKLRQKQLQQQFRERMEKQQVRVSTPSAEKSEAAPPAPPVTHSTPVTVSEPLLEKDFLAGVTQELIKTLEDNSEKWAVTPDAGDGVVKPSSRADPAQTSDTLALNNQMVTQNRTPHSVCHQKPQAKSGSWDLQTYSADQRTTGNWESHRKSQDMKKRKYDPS
MLL AF4-AF9 inh = MLL-AF4/AF9 protein interaction inhibition; P42568; AlphaScreen, biotin-AF4 peptide binding to FLAG-AF9; inhibition, % at 10 µM; hit rate 0.47% among 350,000; AID 651704;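 active = every replicate reaching a set inhibition limit, whatever the replicate mean, cut at about 25% in these data; inconclusive = mean inhibition reaches that limit but some replicates miss it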;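 note: 0% = plate neutral control median and 100% = total signal loss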
FGF22 binding = shifts melting point of recombinant human FGF22. Q9HCT0. recombinant FGF22 thermal shift, SYPRO orange fluorescence; percent of sucrose octasulfate shift, DMSO zero. activity (Tm shift, normalised), % at 9.99 µM. hit rate 1.5% among 340,000. AID 651658;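 active = mean Tm shift, scaled 0 neutral to 100 positive control, at about 1.3% or above, every replicate too, limit read from the data; inconclusive = no clear call, values can overlap the other calls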
Target sequence (Q9HCT0 whole entry, looked up): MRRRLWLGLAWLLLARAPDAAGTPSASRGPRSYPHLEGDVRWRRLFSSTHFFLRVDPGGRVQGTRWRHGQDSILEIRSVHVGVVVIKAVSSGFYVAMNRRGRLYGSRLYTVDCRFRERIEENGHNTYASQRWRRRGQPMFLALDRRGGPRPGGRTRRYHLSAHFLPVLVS
* hit, by the source's call; ? = inconclusive; . = not tested or not shown; ! = not confirmed by another sample. The list is not random: actives were taken first. Their share in the collection is about 4%.

SMILES	ERAP1 HTS inh	DENV2 CPE rescue	RAD52 inh	MLL AF4-AF9 inh	FGF22 binding
Cc1nc2c(OCCC3CCCCC3)cccn2c1N(C)C(=O)CCC1CCCC1	1	41*	-21	-12	0
CCC(=O)N1CC(=O)N2[C@H](CO)[C@@H](c3ccc(C#Cc4cccc(OC)c4)cc3)[C@@H]2C1	.	4	-19	-2	.
O=C(CNS(=O)(=O)N1CCOCC1)N/N=C/c1cccnc1	-8	-6	-12	-1	44*
O=C(C1CCCC1)N1CCCCN2[C@H](CO)[C@@H](c3ccc(-c4cccc(F)c4)cc3)[C@@H]2C1	0	8	16	-1	0
CCC(=O)N1C[C@H](C)[C@H](OC)CN(C)C(=O)c2cc(NC(=O)NC3CCCC3)ccc2OC[C@@H]1C	1	39*	-7	0	0
COc1ccc(C2CC(=O)Oc3c(C(CCN4CCCCC4)c4ccc(N(C)C)cc4)c(OC)cc(OC)c32)cc1 (centres undefined)	4	-12	19	44*	0
CC(C)[C@H](NC(=O)N1CC(=O)Nc2ccccc21)C(=O)N[C@H](C(=O)O)c1ccccc1	1	-6	-1	0	0
C[n+]1ccccc1/C=C/c1cc(Br)ccc1O	11	-4	32	15	0
C[C@H]1CN([C@@H](C)CO)C(=O)CCCn2nncc2CO[C@H]1CN(C)S(=O)(=O)c1ccc(Oc2ccccc2)cc1	-1	30*!	-3	2	0
CC1CC(C)(C)NC(=S)N1CC(=O)NCc1ccc2c(c1)OCO2 (centres undefined)	0	5	-1	-3	43*
C[C@H]1CN([C@@H](C)CO)C(=O)c2cccc(NC(=O)c3ccc(-c4nccs4)cc3)c2O[C@H]1CN(C)CC1CCCCC1	-3	-2	8	0	0
C[C@@H]1CCCCO[C@@H](CN(C)Cc2ccc(C(=O)O)cc2)[C@H](C)CN([C@H](C)CO)C(=O)c2cc(NS(=O)(=O)c3cn(C)cn3)ccc2O1	.	6	.	.	0
CCC(=O)N1CCCCN2[C@@H](CO)[C@@H](c3ccc(C#Cc4cccnc4)cc3)[C@@H]2C1	3	23*	4	-4	0
O=C(O)c1cc(N2N=C(C(F)(F)F)/C(=C/C=C/c3ccco3)C2=O)ccc1Cl	33*	.	-228	-9	.
C[C@@H]1CN([C@@H](C)CO)C(=O)Cc2cc(NC(=O)CCC(F)(F)F)ccc2O[C@@H]1CN(C)CC1CC1	3	42*	19	-1	-1
C#CCOCCOCCOCCNc1nc(N2CCN(C(=O)[C@H]([C@@H](C)CC)n3cc([C@@H](N)Cc4ccc(O)cc4)nn3)CC2)nc(N2CCN(C(=O)[C@H](Cc3ccc(O)cc3)n3cc([C@@H](N)CC(C)C)nn3)CC2)n1	.	-12	-22	16	0
C[C@@H]1CN([C@H](C)CO)C(=O)Cc2cc(NC(=O)CCCCCC(=O)Nc3ccccc3N)ccc2O[C@H]1CN(C)Cc1ccc(C(F)(F)F)cc1	2	18	2	-2	-1
CNc1ccccc1C(=O)OCC(=O)c1ccccc1	1	32*	0	-8	0
O=C(C1CCC1)N1CC2(C1)[C@@H](c1ccccc1)[C@@H](CO)N2C(=O)c1ccccn1	-4	-2	-8	-1	0
CCN(CC)CCCNC(=S)N1CCN(c2nc(-c3ccc(F)cc3)cs2)CC1	7	-1	47	15	0
Cc1ccccc1S(=O)(=O)N[C@H]1CC[C@H](CCn2cc(Cc3ccccc3)nn2)O[C@H]1CO	1	1	2	0	0
COc1ccc2[nH]c(=O)c(CN(CC3CCCO3)S(=O)(=O)c3ccccc3F)cc2c1 (centres undefined)	-1	2	-3	-5	1
O=C1c2ccccc2C(=O)N1CC(=O)N1c2ccccc2Sc2ccc(C(F)(F)F)cc21	1	35*	-5	-1	0
CSC(SC)=C(C#N)C(=O)c1ccccc1	1	?	-5	.	0
CO[C@H]1CN(C)C(=O)c2ccc(NC(C)=O)cc2OC[C@H](C)N(C(=O)CC2CC2)C[C@@H]1C	1	-2	0	0	.
SMILES	ERAP1 HTS inh	DENV2 CPE rescue	RAD52 inh	MLL AF4-AF9 inh	FGF22 binding
COc1ccc(C#Cc2ccc([C@H]3[C@@H](CO)N4CCCCN(C(=O)c5ccncc5)C[C@H]34)cc2)cc1	0	47*	7	4	0
CCC(=O)N1[C@@H](CO)[C@@H](c2ccccc2)C12CN(C(=O)c1ccc(F)cc1)C2	-4	7	-10	-2	0
COc1cccc2c(=O)n(CC(=O)Nc3ccccc3)ccc12	-5	-9	-12	48*	0
COc1cc(CN2CC3(CCN(C(=O)CN4CCOCC4)CC3)c3c(n(C)c4cc(OC)ccc34)[C@H]2CO)cc(OC)c1	3	7	-91	1	0
NCC[C@@H]1CC[C@H](NC(=O)Nc2ccc(F)cc2)[C@H](CO)O1	-1	-2	0	6	0
COc1cc2nc(N(CCCN(C)C)C(=O)c3ccc(S(=O)(=O)N(C)C4CCCCC4)cc3)sc2cc1OC	-4	-7	45	10	0
COC(=O)c1sc2cc([N+](=O)[O-])cc(SCC(C)C)c2c1N	0	2	-25	2	44*
Oc1cc2c(cc1O)C(c1ccccc1)CNCC2 (centres undefined)	1	52*	12	7	-1
Cc1noc(C)c1NC(=O)N(C)C[C@@H]1OCCCC[C@@H](C)Oc2ccc(NC(=O)NC3CCCCC3)cc2C(=O)N([C@@H](C)CO)C[C@H]1C	-5	76*	1	-14	.
COc1c(OC2OC(C(=O)O)C(O)C(O)C2O)cc(O)c2c(=O)cc(-c3ccccc3)oc12 (centres undefined)	.	25*	-7	1	-1
CC(C)[C@H](NC(=O)C1CC1)C(=O)N1CCC[C@H]1C(=O)NCCc1ccccc1Cl	-1	29*	-13	.	0
c1ccc(CCCCN2C(Nc3ccccc3)=NC[C@@H]2Cc2ccccc2)cc1	-3	24*	10	12	0
COC(=O)C1(CC2CC(c3ccncc3)=NO2)CCN(C(=O)OC(C)(C)C)CC1 (centres undefined)	-2	37*	-7	-13	0
CCN1C(=O)[C@@H]2[C@@H]3CN(S(=O)(=O)c4ccc(C)cc4)[C@@H](c4ccccc4F)[C@@H]3C(=O)C[C@@H]2C1=O	7	21*	-8	0	40
